Most compounds without a hit are left out; they make up all but 11% or so of the library.
HCV inhibitor: qHTS Assay for Inhibitors of Hepatitis C Virus (HCV); AID 651820, 2012; Huh7.5.1 HCVcc-Cre infection, luciferase reporter, 44 h; Potency, µM (highest dose often 41.8 µM), hits mostly inhibitors; 340,000 tested, 3.4% active
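Compounds are dispensed onto cells plated 4 h earlier at 1,000 per well, with HCVcc-Cre virus (about 0.5 moi) added next. Following 44 h of culture, luminescent signal is measured for 15 sec after 15 min with substrate at room temperature.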
Pf growth 48h: Primary qHTS for delayed death inhibitors of the malarial parasite plastid, 48 hour incubation. P. falciparum luciferase growth in erythrocytes, 48 h. Potency, µM (top dose mostly 28.7 µM), usual class: inhibitors. 310,000 tested, 5.9% active. AID 504832, 2011
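Luciferase-expressing P. falciparum in infected erythrocytes (2% hematocrit, 0.1% parasitemia final) in RPMI 1640/0.5% Albumax were exposed to compound for 48 hours at 37 C, 5% CO2; growth read as luminescence.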
AMA1-RON2 inh: qHTS for Inhibitors of AMA1-RON; Towards Development of Antimalarial Drug Lead: Primary Screen. Potency, µM (highest dose often 58.2 µM), usual class: inhibitors. 360,000 tested, 0.2% active. AlphaScreen AMA1-biotinylated RON2 peptide binding. Plasmodium falciparum AMA1 (3D7) - RON2 peptide interaction. AID 720542, 2013; further: nearly all actives have a fitted effect of over 45% in size
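AMA1 (3D7) with his tag at 25 nM final met compounds first, then biotinylated RON2 peptide at 25 nM; detection used donor plus acceptor beads, 10 µg/mL apiece, read by AlphaScreen after 30 min at room temperature.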
Pf growth 96h: Primary qHTS for delayed death inhibitors of the malarial parasite plastid, 96 hour incubation | P. falciparum luciferase reporter growth, 96 h | Potency, µM (top dose mostly 28.7 µM), most hits filed as inhibitors | 320,000 tested, 6.9% active | AID 504834, 2011
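Plates of compound plus infected erythrocytes (2% hematocrit, 0.05% parasitemia final) incubate 96 hours, 37 C, 5% CO2. Detection reagent added; reduced luminescence from the parasites' luciferase reporter flags inhibition.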
Large screens that a line does not name were inactive. The call rests on the fitted dose curve; in most records, active means well fitted curve in the direction sought with a large enough effect; inconclusive means small, poorly fitted or top-dose-only effect, or another doubt; inactive means no such curve, though single readings can be large; an effect the other way counts as inactive or inconclusive.

CC[C@]12c3[nH]c4cc(-c5ccco5)ccc4c3CCN1C(=O)[C@@H](CC(=O)NC/C=C(\C)CCC=C(C)C)C[C@@H]2C(=O)N1CCN(C(=O)c2ccco2)CC1	HCV inhibitor 13µM (no result: Pf growth 48h, Pf growth 96h)
Cn1ccnc1SCC(=O)c1ccc2ccccc2c1	none
CCCCOCCCNC(=O)C[C@@H]1C[C@@]2(C(=O)OC)CC(C)(C)CC=C2N(Cc2cccc3ccccc23)C1=O	none (no result: HCV inhibitor, Pf growth 48h, Pf growth 96h)
COc1ccc(-c2noc(N3CCC(C(=O)N4CCN(c5ccccn5)CC4)CC3)n2)cc1	HCV inhibitor 4.47µM, Pf growth 48h inconclusive, Pf growth 96h inconclusive
CCN(CC)S(=O)(=O)c1ccc2oc(Nc3ccc4c(c3)OCCO4)nc2c1	HCV inhibitor 10µM, Pf growth 48h inconclusive (no result: Pf growth 96h)
Cn1c(=O)c2ncn(CC(=O)N/N=C/C=C/c3ccccc3)c2n(C)c1=O	none
O=C(Nc1ccccc1C(F)(F)F)N1CCN(c2ccccn2)CC1	none
CCOc1cc2[nH]c(=S)n(Cc3ccc(C(=O)NCCN(CC)CC)cc3)c(=O)c2cc1OCC	HCV inhibitor inconclusive, Pf growth 48h 2.62µM
CCc1c(C)c(C#N)c2nc3ccccc3n2c1NCC1CCCO1 (stereo not drawn)	Pf growth 48h 1.7µM (no result: Pf growth 96h)
O=C(OCCN1C(=O)c2cccc3c(N4CCOCC4)ccc(c23)C1=O)c1cccc(Cl)c1	HCV inhibitor 11µM, Pf growth 48h inconclusive, Pf growth 96h inconclusive
Cn1c(=O)n(Cc2ccc(Cl)cc2)c(=O)c2c1nc1n2CCN1Cc1ccco1	HCV inhibitor 16µM, Pf growth 48h inconclusive, Pf growth 96h 13µM
COc1cc2c(cc1OC(C)=O)CCCCC2=O	none (no result: Pf growth 48h, Pf growth 96h)
O=C(C1CCN(C2CCN(Cc3ccsc3)CC2)CC1)N1CCOCC1	HCV inhibitor inconclusive, Pf growth 96h inconclusive
Cc1ccc(Cn2c(=N)c(C(=O)NCC3CCCO3)cc3c(=O)n4cccc(C)c4nc32)cc1 (stereo not drawn)	HCV inhibitor 11.2µM, Pf growth 48h inconclusive, Pf growth 96h inconclusive
O=C(N/N=C/c1ccccc1Cl)c1ccncc1	none
CCc1c(-c2ccccc2F)ncn1Cc1cccc(-c2ccccc2)c1	none (no result: HCV inhibitor, Pf growth 48h, Pf growth 96h)
COc1ccc(NC(=O)N2CCCC(c3ccccc3)C2)cc1 (stereo not drawn)	Pf growth 96h 2.1µM
CCn1c(N2CCN(CC(=O)c3c(C)n(C)c4ccccc34)CC2)nc2c1c(=O)[nH]c(=O)n2C	Pf growth 96h 1.3µM (no result: Pf growth 48h)
COc1ccc(N2C(=O)CC3(CCCC3)CC2=O)cc1	Pf growth 96h 6.6µM
COc1cc2c(cc1OC)C1(Nc3c-2c(C)nn3-c2ccccc2)C(=O)Nc2ccccc21 (stereo not drawn)	Pf growth 96h 1.47µM (no result: Pf growth 48h)
CCCCC[C@@H]1C=C(C(=O)O)[C@H](c2ccc(CC)cc2)N1S(=O)(=O)c1ccc(C)cc1	none (no result: Pf growth 48h, Pf growth 96h)
O=C(CCCc1nc(-c2ccccc2Cl)no1)N1CCOCC1	Pf growth 96h inconclusive
COc1ccc(-c2nc3ccc(Br)cn3c2CC(C)(C)C)cc1OC	none (no result: HCV inhibitor, Pf growth 48h, Pf growth 96h)
O=C(C1CCCC1)N1CCN=C1SCc1cccc([N+](=O)[O-])c1	HCV inhibitor inconclusive, Pf growth 48h inconclusive, Pf growth 96h inconclusive
CCCCC[C@@H]1C=C(C(=O)O)[C@H](c2ccc(OC)c(OC)c2)N1S(=O)(=O)c1ccc(C)cc1	none (no result: Pf growth 48h, Pf growth 96h)
CC1(c2ccc3c(c2)OCCO3)NC(=O)N(CC(=O)Nc2ccccc2)C1=O (stereo not drawn)	Pf growth 96h inconclusive
CSCCC(C(=O)N1CC2(C)CC1CC(C)(C)C2)N1C(=O)c2ccccc2C1=O (stereo not drawn)	Pf growth 96h 13µM
Cc1cc(C)n(-c2nc3ccccc3nc2N2CCN(S(=O)(=O)c3ccc4ccccc4c3)CC2)n1	Pf growth 96h 5.22µM (no result: Pf growth 48h)
Cc1cccc(-c2cccc3nccn23)c1	none (no result: HCV inhibitor, Pf growth 48h, Pf growth 96h)
O=C(CN1C(=O)NC2(CCCCC2)C1=O)Nc1ccc2[nH]c(=O)[nH]c2c1	none
N/C(=N\c1nc2c(c(=O)[nH]1)CCCC2)Nc1ccc(Oc2ccccc2)cc1	Pf growth 48h inconclusive, Pf growth 96h 8.3µM
Cc1ccc(C)c(NC(=S)/C(=C(\[O-])c2ccc(Cl)s2)[n+]2ccccc2)c1	Pf growth 48h inconclusive, Pf growth 96h 5.86µM
CCOC(=O)c1cccc(NC(=O)C2CCCN(S(=O)(=O)c3c(C)nn(C)c3C)C2)c1 (stereo not drawn)	HCV inhibitor inconclusive, Pf growth 96h 9.3µM (no result: Pf growth 48h)
COc1ccc(/C=C2\Sc3ccc(C(=O)NC4CC4)cc3N(C)C2=O)cc1OC	HCV inhibitor inconclusive, Pf growth 48h inconclusive
COc1ccc(OC2CCN(S(=O)(=O)c3ccc(F)cc3)CC2)cc1	none
COc1ccc(/C=C/C(=O)NC(=S)Nc2cc3oc4ccccc4c3cc2OC)cc1	none
CC(C)c1cc(N2CCC(=O)NC2=O)cc(C(=O)O)c1O	none
Cc1cc(C)cc(N(CC(=O)NC(C)(C)C)C(=O)CNC(=O)c2cccs2)c1	Pf growth 48h inconclusive
Cc1ccc(NC(=O)CN2CCN(Cc3ccccc3)CC2)c(Br)c1	HCV inhibitor inconclusive, AMA1-RON2 inh 20µM, Pf growth 96h inconclusive
CCCc1n[nH]c2c1/C(=N/O)CC(c1ccccc1)C2 (stereo not drawn)	Pf growth 48h inconclusive, Pf growth 96h inconclusive
Cc1ccc(CNC(=O)c2ccc(N3CCC4(CC3)CC(c3cccc(Br)c3)=NO4)c([N+](=O)[O-])c2)cc1	Pf growth 48h inconclusive, Pf growth 96h inconclusive
CCC(=O)c1ccc(N2CCCCC2)c(F)c1	Pf growth 96h 8.28µM
CC(C)CCNC(=O)[C@H](CSCc1ccccc1)N1Cc2ccccc2C1=O	Pf growth 96h inconclusive
CN(C)S(=O)(=O)c1cccc(COc2ccccc2C(=O)Nc2ccccc2)c1	HCV inhibitor inconclusive, Pf growth 48h 10µM, Pf growth 96h 9.3µM
O=C(COc1coc(CN2CCCc3ccccc32)cc1=O)Nc1cccc([N+](=O)[O-])c1	HCV inhibitor inconclusive, Pf growth 48h inconclusive, Pf growth 96h 6.6µM
CC(C)(C)c1ccc(C(=O)C2CCCN(C(=O)CCn3cncn3)C2)cc1 (stereo not drawn)	HCV inhibitor inconclusive
CCOC(=O)c1cnc(-n2nc(C)cc2C)nc1Nc1ccc(OC)cc1	HCV inhibitor 11.2µM, Pf growth 48h 4.15µM, Pf growth 96h 1.85µM
CNC(=O)C(=O)NCC1CCCN1S(=O)(=O)c1cccs1 (stereo not drawn)	none
COc1ccc(CNC(=O)OC2CC3CC2[C@H]2CCCCN2C3=O)cc1 (stereo partly drawn)	none (no result: HCV inhibitor, Pf growth 48h, Pf growth 96h)
CC(=O)N(CCc1ccccc1)Cc1cc2ccc(C)c(C)c2[nH]c1=O	Pf growth 96h inconclusive
COc1ccc(/C=N/Nc2nc(-c3cccnc3)nc3ccccc23)c(OC)c1	Pf growth 48h inconclusive
COc1cc(CNS(=O)(=O)c2ccc3c(c2)CC(C)N3C(=O)C2CCC2)cc(OC)c1OC (stereo not drawn)	HCV inhibitor 10µM, Pf growth 96h inconclusive
COC(=O)c1ccc(Cn2nnc3c(=O)[nH]c(C4CCCN(S(=O)(=O)c5ccccc5)C4)nc32)cc1 (stereo not drawn)	Pf growth 48h inconclusive

High-throughput results: PubChem, National Center for Advancing Translational Sciences (NCATS)
